# Measured values as given in the supplement of paper PMC6555819.
# Tests used:
# Assay in all cases: PBM binding z-score (relative to random genomic background probes); higher = stronger binding; sequences stand for … in GC…GCGATTGACAGCGTAGAATGAAGG
# [1] = test system: RARb homodimer (NR concentration 270 nM)
# Outline: (§1)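 Random background probes are the reference for binding z-scores. These scores derive from regression-normalized fluorescence on custom Agilent 4×180K protein-binding microarrays incubated 1 h with ligand-free nuclear receptor dimers. Binding was detected with antibodies against each partner (one per run).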
# [2] = test system: RARg:RXRa (NR concentration 270 nM, RXRa partner concentration 90 nM)
# Outline: as §1
# [3] = test system: RARg homodimer (NR concentration 270 nM)
# Outline: as §1
# [4] = test system: RXRa DBDmut IVT, anti-RXR (DBD mutation: RXRa K156A/R161A, NR concentration 90 nM)
# Outline: as §1
# [5] = test system: RXRa homodimer (NR concentration 180 nM)
# Outline: as §1
# [6] = test system: THRa:RXRa (NR concentration 90 nM, RXRa partner concentration 90 nM)
# Outline: as §1
# [7] = test system: THRa homodimer (NR concentration 90 nM)
# Outline: as §1
# [8] = test system: VDR:RXRa (NR concentration 270 nM, RXRa partner concentration 90 nM)
# Outline: as §1
# [9] = test system: VDR homodimer (NR concentration 270 nM)
# Outline: as §1
Sequence,PBM binding z-score [1],PBM binding z-score [2],PBM binding z-score [3],PBM binding z-score [4],PBM binding z-score [5],PBM binding z-score [6],PBM binding z-score [7],PBM binding z-score [8],PBM binding z-score [9]
TAGACAGGGTCAAAGGCCAGAGTACGAATGTCGA,3.3,5.52,4.86,2.49,6.9,3.23,0.292,4.73,2.18
CCTGCTAGGTCAATGCTCAGCTAAAGCAGCTCGC,2.37,3.14,4.3,1.92,1.47,1.97,0.173,0.598,-0.26
GTACCAAGGTGAATAGGTCGTTGACGAGTAGGCG,1.93,2.91,1.53,-0.0525,2.19,1.92,0.438,–,0.14
CGTCAAAGTCCAACTAAGGTAACGTAAAGCACGC,1.43,0.748,1.4,1.14,0.261,3.44,1.91,–,0.579
CCAGACATGTGAGAAGGTAACTCAGCCTCGATTA,0.158,-0.0792,0.231,0.753,0.09,-0.0389,0.447,–,0.382
CCTATTAGTTGACCATAATGGCAACCGAAGCTCG,0.786,0.589,0.606,0.918,0.421,0.384,0.631,–,1.12
TCAGACAGGTGAAGGTAATTCAGGTACGCAGTCG,0.916,0.717,0.626,1.5,1.08,1.81,0.574,–,0.38
AGAATGAGGTGAAGATCAGGGAAACAGAATACAT,0.949,1.15,1.09,-0.551,1.05,2.77,1.32,–,0.103
TCTTGTAGATCAACACGAGGTTAAGAAAGATCGA,0.596,0.823,0.361,0.555,1.07,1.57,0.0132,–,0.099
TAGCCTAGGTCACTCAGGGGCCAGTATAGAAAGC,3.61,5.91,5.25,0.581,2.94,3.17,0.528,–,0.664
ACTAGCAGGCCAAGTTTGGCTCACTCAAACAAAG,-0.243,-0.36,-0.0918,-0.118,-0.415,-0.267,-0.863,–,-0.448
CCTATTAGTTGACCATAAGTGCAACCGAAGCTCG,1.59,0.741,0.841,1.18,0.751,0.954,1.18,–,1.81
GGAACGAGGGCAAGCTGATAGCAGAGTTTGATGG,0.957,1.17,1.95,1.68,0.6,0.878,-0.593,–,1.03
ATACCAAGGTGATCGGGAGGTCGTTGATACTAAC,1.96,2.79,0.879,0.167,1.44,2.58,1.27,–,1.99
ATCTCTAGGAAAGACTCAGTTCAGTGAAGAACGC,0.415,-0.181,0.129,0.549,-0.107,0.203,0.155,–,1.33
CGTCCAAGGTCATTGCTAGGTCAGTGAAAGCATT,4.96,7.64,6.66,4.51,5.45,4.38,3.31,–,4.55
GCGACTGGGGCATCGGCAGGTTACCATAACTTAA,1.07,1.17,0.592,-0.207,0.141,1.11,0.42,–,-0.113
CCTAGCAGGCCAATCTGGGTCACTCCAGGCTTGA,2.01,0.98,1.01,-0.206,0.548,3.49,0.312,–,-0.0635
TGAAAGAGGTTATAAGATCAGGGAACGTTGCAAA,0.261,2.01,1.15,0.022,2.37,0.935,-0.921,–,-0.105
GCTAGCAGGCCATTTGGGTCACACAATGACGGGC,1.93,1.23,1.48,-0.0753,1.2,2.03,0.818,–,0.18
ATCTCTAGGTAACCAAATTCAGTGAATGCCGAAC,0.339,0.22,0.428,0.324,0.301,0.659,0.778,–,0.572
TCGATTAGGTTAGGGGCATTCAGAATGGCGTCGA,1.25,0.511,0.723,1.34,0.857,1.33,0.776,–,1.08
TCTATTAGTTGTTTAGGGCAACCGAAACAGCGGA,0.623,0.681,0.7,0.754,0.557,1.07,0.864,–,0.463
ACTCGGAGGACAAAGGTCAGAGCGACGCCAGTGA,4.63,6.19,5.38,1.24,5.37,3.66,0.5,–,1.18
GATACAGGGCCAGCTAGAGGCCAGAGTATGGAAA,0.561,0.806,0.594,-1.03,-0.349,-0.394,-0.861,–,-0.246
TCATACAGGTAAAGGTGAAAGTCGAACGATATGA,1.73,1.78,1.69,1.17,2.23,1.46,0.0499,–,0.141
CAAACTAGGTCAAGAGGTGAAAGTCCGCTTCCCG,4.18,5.62,5.36,1.5,4.52,3.58,1.67,–,0.973
ATCTCTAGGTAACCAAGTTTAGTGAATGCCGAAC,0.287,0.383,0.348,0.384,0.298,0.78,0.672,–,0.855
GCTAGCAGGCCATTTGGATCACTCAATGACGGGC,-0.535,-0.278,-0.00293,0.0121,-0.0428,-0.754,-0.938,–,-0.518
